# Results from PubChem BioAssay AID504634 (The Scripps Research Institute Molecular Screening Center, 2011).
# The campaign covered roughly 340,000 compounds. About 280 (0.082%) were called active. The list comes from a sample in which actives are over-represented; it also holds similar structures and randomly drawn compounds. Unmarked numbers belong to inactive results. No stated cut-off is given here; in the data, active means inhibition mostly above about 23% (no sharp cut-off); inactive means mostly below about 18%.
# Biological target: 5-hydroxytryptamine receptor 5A (Homo sapiens) (UniProt P47898)
# Sequence (P47898 whole entry, looked up): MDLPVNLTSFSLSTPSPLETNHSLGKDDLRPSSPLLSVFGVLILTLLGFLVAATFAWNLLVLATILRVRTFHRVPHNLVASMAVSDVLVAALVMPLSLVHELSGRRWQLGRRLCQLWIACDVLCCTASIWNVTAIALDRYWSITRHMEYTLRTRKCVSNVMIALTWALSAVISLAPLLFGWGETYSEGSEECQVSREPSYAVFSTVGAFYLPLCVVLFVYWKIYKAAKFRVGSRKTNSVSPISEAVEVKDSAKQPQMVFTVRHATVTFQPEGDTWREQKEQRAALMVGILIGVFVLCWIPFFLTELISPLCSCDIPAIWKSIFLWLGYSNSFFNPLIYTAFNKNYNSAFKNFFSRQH
# Assay: inverse agonism at human 5-HT5A receptor – cell-based, luminescence, full-deck HTS, counter-screen for OPRM1-OPRD1 heterodimer inverse agonist project, primary screen (AID 504634);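 further: 0% = cells with DMSO and 100% = no-cell wells with DMSO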
# Conditions: HTR5A cell line, at 9.3 µM, stronger effect = higher value
row,SMILES,inhibition
1,COc1cccc(NC(=O)COC(=O)CCOc2ccccc2OC)c1,-27.4%
2,Cc1c(CCC(=O)N[C@@H](CC(C)C)C(=O)O)c(=O)oc2c(C)c3oc4c(c3cc12)CCCC4,3.6%
3,COc1ccc2c(c1)CCC/C2=N\OC(=O)c1ccccc1F,0.11%
4,O=S(=O)(Nc1ccc(-c2ccc(N3CCOCC3)nn2)cc1)c1cc(Cl)ccc1Cl,-25.2%
5,CN1CCN(C2=NCCO2)CC1,13.4%
6,COn1c(=O)c(=O)n(OC)c2ccccc21,13.4%
7,CCn1cc(C(=O)NCCCN2CCCCCC2)c(=O)c2cc(S(=O)(=O)N3CCc4ccccc4C3)ccc21,-11%
8,COc1ccc(CNC(=O)C(c2ccc(O)cc2)N(Cc2ccco2)C(=O)c2snc(C(N)=O)c2N)cc1 (stereo not given),3.12%
9,Cc1nnc(SCC(=O)N(C(C)C)C(C)C)nc1C,7.98%
10,CCCCCc1c(C)nc(N2CCN(Cc3ccc4c(c3)OCO4)CC2)[nH]c1=O,-8.1%
11,CC(=O)N1CCN(c2ccc(NCc3ccc(C(C)C)cc3)cc2)CC1,-28.6%
12,O=c1ccc2c(-c3ccccc3S(=O)(=O)O)c3ccc(O)c(O)c3oc-2c1O,24.5% (active)
13,CCOc1ccc(C(=O)NC(=S)Nc2ccc(N3CCOCC3)c(Cl)c2)cc1[N+](=O)[O-],30.9%
14,N#CC1(C#N)C(C(=O)C23CC4CC(CC(C4)C2)C3)C12CCOCC2 (stereo not given),20.3%
15,N#Cc1ccc(C2=CC(=O)C[C@H](c3ccc(Cl)cc3)C2)cc1,-10.1%
16,COCCn1c(SCC(=O)Nc2ccc3c(c2)CCC3)nc2ccccc2c1=O,4.39%
17,Cc1ccc(C(=O)NCC(=O)NC2CC2)cc1,4.21%
18,CCCCN1CC(COc2ccccc2)Oc2cccc(F)c2S1(=O)=O (stereo not given),-4.35%
19,O=C(CC1C(=O)NCCN1Cc1ccc(-c2ccccc2)cc1)NCc1ccncc1 (stereo not given),-12.3%
20,CC(C)(C)n1nnnc1C(c1ccccc1F)N1CCN(C(=O)c2ccco2)CC1 (stereo not given),-20.1%
21,COc1ccc(N/N=C2/CCCCC2=O)cc1,-17.4%
22,CCNS(=O)(=O)c1ccc(CCC(=O)N2CCN(c3ccc(OC)cc3)CC2)cc1,8.47%
23,Cc1sc2ncn(CC(=O)NCCCC(=O)N3CCN(c4ccccc4F)CC3)c(=O)c2c1C,1.47%

row,SMILES,inhibition
1,CN(CCO)S(=O)(=O)c1ccc2c(c1)C(=O)c1cc(S(=O)(=O)N(C)CCO)ccc1-2,-0.05%
2,COC(=O)C1CCCCN1C(=O)c1ccc(OC2CCN(C(C)=O)CC2)c(OC)c1 (stereo not given),-12.2%
3,CCCCn1c(N)c(N2CCOCC2)c(=O)n(CC(=O)NCCc2ccccc2)c1=O,-7.42%
4,Cc1nc(N)c(Br)c(C)c1Br,-6.08%
5,CCc1ccc(CCC(=O)Nc2ccc(S(N)(=O)=O)cc2)o1,-4.51%
6,CC(=O)N(O)CCCCCNC(=O)CCC(=O)N(O)CCCCCNC(=O)CCC(=O)N(O)CCCCCNC(=O)CCC(=O)O,2.24%
7,CC1CCCN(c2ccc(C(=O)NCCc3ccccc3)cn2)C1 (stereo not given),-15.3%
8,O=S(=O)(NC1CCCCC1N1CCC(O)CC1)c1ccc(Cl)cc1 (stereo not given),-6.29%
9,Cc1cccc(N2CC(C)Cn3c2nc2c3c(=O)n(CC(=O)OCc3ccccc3)c(=O)n2C)c1 (stereo not given),-8.01%
10,COc1ccc(S(=O)(=O)N2CCSCC2)cc1,16.4%
11,CCCC(=O)N1CCN(c2nnc(-c3ccc(C)cc3)c3ccccc23)CC1,-8.96%
12,CC(C)CCNC(=O)CCNS(=O)(=O)c1ccc(Cl)cc1,-7.35%
13,O=C(CSc1nnc2ccc(-c3ccncc3)nn12)N1CCCCC1,-11.3%
14,Cc1cc(OC(=O)c2ccccc2Cl)ccc1N1C(=O)CCC1=O,11.2%
15,COc1cc(CCC(=O)Nc2ccncc2Cl)cc(OC)c1OC,6.7%
16,CN(C(=O)COC(=O)CCCc1c[nH]c2ccccc12)c1c(N)n(Cc2ccccc2)c(=O)[nH]c1=O,20.6%
17,Cc1ccc2cc(CN(c3ccc(C)c(C)c3)S(C)(=O)=O)c(=O)[nH]c2c1,-3.96%
18,CCc1nccn1CCC(=O)N1CCCC(N2CCN(c3ccccc3F)CC2)C1 (stereo not given),5.46%
19,O=[N+]([O-])/C=C/c1ccc2c(ccn2Cc2ccccc2)c1,29.1%
20,Cc1c(-c2ccccc2)cn2c1-c1ccc(C)n1CC2,-5.32%
21,COc1cc(C(=S)N2CCOCC2)cc(OC)c1OC(=O)c1ccc([N+](=O)[O-])cc1[N+](=O)[O-],-0.97%
22,O=C1c2ccccc2[C@@H]2C[C@@H](O)[C@H](Nc3ccccc3Cl)CCN12,-0.71%
23,CCOc1ccc(S(=O)(=O)Nc2cccc(C(=O)NCC3(N4CCCCC4)CCCCC3)c2)cc1,-7.44%

row,SMILES,inhibition
1,COc1cc(C(=O)NNC(=O)CN2C(=O)NC3(CCCC3)C2=O)cc(OC)c1OC,5.64%
2,S=C(Nc1ccc(Br)cc1Cl)N1CCC2(CC1)OCCO2,2.4%
3,COc1ccc(CN2CCCC(C(=O)N3CCCCC3)C2)cc1 (stereo not given),-7.55%
4,O=c1nc(NO)ccn1C1CCCO1 (stereo not given),1.3%
5,COC(=O)N1CN(C(=O)OC)CN(C(=O)OC)C1,-11.4%
6,C=CCn1c(SCC(=O)NC(=O)Cc2ccccc2)nc2ccccc2c1=O,4.86%
7,CCOC(=O)c1c(C)[nH]c(C)c1S(=O)(=O)NCCCc1ccco1,16.2%
8,CCn1c(SCC(=O)N(C)C2CCS(=O)(=O)C2)nnc1-c1cccs1 (stereo not given),-22.6%
9,Cc1cccc(NC(=O)N2CCCCCC2)c1C,-15.6%
10,O=C(Nc1ccc2c(c1)C(=O)OC2)Nc1cccc2ccccc12,-14.2%
11,CCOc1ccc(CCNC(=O)CN2C(=O)NC3(CCc4ccccc43)C2=O)cc1OCC (stereo not given),16.7%
12,CC(NC(=O)CNC(=O)Cc1cccc2ccccc12)c1ccc(S(N)(=O)=O)cc1 (stereo not given),2.43%
13,CC(=O)c1cccc(OCc2cc(C(=O)NC(C)Cc3cccnc3)no2)c1 (stereo not given),-3.71%
14,OC(COc1ccc2c(c1)CCC2)CN1CCN(c2cccc(Cl)c2)CC1 (stereo not given),-19.1%
15,CC1(c2ccc3ccccc3c2)NC(=O)N(CC(N)=O)C1=O (stereo not given),1.06%
16,CCSc1nc2sc3c(c2c(=O)n1-c1ccc(C)cc1)CCN(C)C3,-7.48%
17,CCc1c(SCCC(=O)O)nc2ccccc2c1C,-56.3%
18,COc1ccc(/C=N/OCc2ccccc2C#N)c(OC)c1,-3.2%
19,O=C(/C=C/c1ccc(Cl)c([N+](=O)[O-])c1)c1ccc(O)cc1,25.2% (active)
20,CCOC(=O)c1cn(CC)c2cc(F)c(F)cc2c1=O,-4.15%
21,Cc1ccc(C(=O)OCC(=O)N2CC(C)CC(C)C2)cc1S(=O)(=O)N1CCCCC1 (stereo not given),11%
22,O=C1CC(C(=O)O)NC(=S)N1 (stereo not given),-5.32%
23,O=C(NC(=S)Nc1cc(C(F)(F)F)ccc1N1CCOCC1)c1ccc(-c2cccc(Cl)c2)o1,12.2%

row,SMILES,inhibition
1,O=c1[nH]n2c(=O)c3c([nH]c2c1N=Nc1ccccc1)CCC3,17%
2,Cc1cc(C)cc(NC(=O)CSCc2cnn(-c3ccccc3)c2-n2cccc2)c1,3.55%
3,Cc1noc(C)c1-c1nc(CSc2ccc(Cl)cc2)no1,-15%
4,COc1cc(C)nc(N2CCCC(C(=O)NCC(C)C)C2)n1 (stereo not given),-13.9%
5,O=C(Nc1ccc(Br)c2cccnc12)c1ccc(Cn2cc([N+](=O)[O-])cn2)o1,-5.7%
6,CSCCC(NC(=O)COc1ccccc1)C(=O)OCc1ccc(Cl)cc1 (stereo not given),-5.68%
7,CCOC(=O)NC(=O)C(=CNc1cccc(OC)c1)C(=O)NC(=O)OCC,34% (active)
8,CCCCCCCCc1c(O)nc(-n2[nH]c(C)c(CCO)c2=O)[nH]c1=O,23.4% (active)
9,CCCS(=O)(=O)N1CCN(C(=O)c2cccs2)CC1,-3.26%
10,COc1ccc(C#Cc2c(-c3ccc(OC)cc3)oc3ccc(-c4ccc5c(c4)OCO5)cc23)cc1,5.51%
11,CCNc1nc(NCC)nc(N(C)n2cnnc2)n1,13%
12,CCOC(=O)C1CCN(C(=O)Nc2cccc(OC)c2)CC1,17.6%
13,Cc1cc(NC(=O)CSC2=NS(=O)(=O)c3cc(Cl)ccc3N2)no1,6.86%
14,Cc1noc(C)c1NC(=O)Nc1ccc2c(c1)C(=O)N([C@H](C)CO)C[C@H](C)[C@@H](CN(C)C(=O)Nc1ccccc1)O2,-10%
15,CCNC(=S)N1CCN(S(=O)(=O)c2ccc(Cl)s2)CC1,2.35%
16,Nc1scc(-c2ccncc2)c1Cl,4.78%
17,C/C=C/C(=O)Nc1ccc(N2CCN(c3ccc(C(F)(F)F)cn3)CC2)nc1,-13%
18,COc1ccc2oc(C(=O)N(CC(C)C)C3CCS(=O)(=O)C3)c(C)c2c1 (stereo not given),5.04%
19,O=C(Nc1ccc(Cl)c(Cl)c1)N1CC=C(c2ccccc2)CC1,13.3%
20,CC(C)Cn1cnc2c1c(=O)n(CC(O)c1ccccc1)c(=O)n2CC(C)C (stereo not given),-27.9%
21,O=C(CSc1nnc(Nc2ccccc2F)s1)NC1CCCC1,-11.3%
